# In paper PMC7862700, “An all-to-all approach to the identification of sequence-specific readers for epigenetic DNA modifications on cytosine”:
# How the values were obtained:
# Test in all cases: DAPPL (digital affinity profiling via proximity ligation, sequencing); 10 mM Tris-HCl pH 7.5, 50 mM NaCl, 1 mM DTT, 4% glycerol, room temperature, 30 min; GST-TFs on glutathione beads, 16-mer random dsDNA library, 0.1% formaldehyde crosslink after washing; high values mean tight binding
# FEV = molecular target: T1, FEV (Homo sapiens, UniProt Q99581 1-238); conditions: protein: recombinant; tags: N-terminal GST; dsDNA, one strand shown
# T1 sequence: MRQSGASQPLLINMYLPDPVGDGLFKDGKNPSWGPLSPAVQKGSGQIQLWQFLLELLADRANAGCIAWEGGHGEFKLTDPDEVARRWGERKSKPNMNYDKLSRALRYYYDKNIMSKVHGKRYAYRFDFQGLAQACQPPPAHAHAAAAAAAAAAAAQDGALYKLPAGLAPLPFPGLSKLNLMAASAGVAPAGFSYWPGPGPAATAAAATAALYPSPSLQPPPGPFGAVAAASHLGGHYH
# In short: (§1)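 Binding signal is defined as a hexamer's read frequency for one factor over its frequency for the tag-only sample. To obtain reads, GST-fused human transcription factors were expressed in yeast, captured on glutathione beads, barcoded with DNA and pooled with that sample. Pools met 200 nmole of a 16-mer random double-stranded DNA library in Tris/NaCl/DTT/glycerol buffer for 30 min at room temperature before washing, 0.1% formaldehyde crosslinking, proximity ligation (BsaI/T4 ligase, 1 h, 37 °C), PCR and Illumina NextSeq500 sequencing.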
# ETV5 = ETV5 (Homo sapiens, UniProt P41161 1-510); conditions: protein: recombinant; tags: N-terminal GST; dsDNA, one strand shown
# Chain of ETV5 (P41161 whole entry): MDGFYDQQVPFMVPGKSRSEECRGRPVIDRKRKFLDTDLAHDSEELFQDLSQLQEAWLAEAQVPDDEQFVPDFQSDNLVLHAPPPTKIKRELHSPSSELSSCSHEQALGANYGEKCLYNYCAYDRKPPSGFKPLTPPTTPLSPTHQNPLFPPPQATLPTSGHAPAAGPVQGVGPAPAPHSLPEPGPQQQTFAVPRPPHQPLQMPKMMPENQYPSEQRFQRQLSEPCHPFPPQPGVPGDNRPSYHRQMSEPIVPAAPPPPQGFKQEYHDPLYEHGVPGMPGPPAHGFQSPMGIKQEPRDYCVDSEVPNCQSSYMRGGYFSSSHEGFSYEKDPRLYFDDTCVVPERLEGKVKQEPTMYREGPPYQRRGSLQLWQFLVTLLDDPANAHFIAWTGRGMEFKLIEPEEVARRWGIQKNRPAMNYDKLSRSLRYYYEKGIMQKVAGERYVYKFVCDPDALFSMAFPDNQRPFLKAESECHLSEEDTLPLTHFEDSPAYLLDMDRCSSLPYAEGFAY
# In short: as §1
# HSF1 = HSF1 (Homo sapiens, UniProt Q00613 1-529); conditions: protein: recombinant; tags: N-terminal GST; chain copies: 3; dsDNA, one strand shown
# Chain of HSF1 (Q00613 whole entry): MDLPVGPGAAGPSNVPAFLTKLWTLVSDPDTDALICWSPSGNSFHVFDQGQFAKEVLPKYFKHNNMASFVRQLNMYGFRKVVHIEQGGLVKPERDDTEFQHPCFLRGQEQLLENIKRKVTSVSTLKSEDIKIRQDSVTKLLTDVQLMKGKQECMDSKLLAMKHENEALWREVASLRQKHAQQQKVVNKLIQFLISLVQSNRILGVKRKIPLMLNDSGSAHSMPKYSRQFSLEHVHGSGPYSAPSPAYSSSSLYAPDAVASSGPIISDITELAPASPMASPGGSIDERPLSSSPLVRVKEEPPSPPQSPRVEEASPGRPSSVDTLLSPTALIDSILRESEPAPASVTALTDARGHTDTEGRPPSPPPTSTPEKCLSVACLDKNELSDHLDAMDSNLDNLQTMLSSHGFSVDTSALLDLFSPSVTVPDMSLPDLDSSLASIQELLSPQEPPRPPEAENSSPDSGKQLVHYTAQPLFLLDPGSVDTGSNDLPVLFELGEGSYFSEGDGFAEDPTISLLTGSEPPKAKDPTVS
# In short: as §1
# SPIC = molecular target: T2, SPIC (Homo sapiens, UniProt Q8N5J4 1-248); conditions: protein: recombinant; tags: N-terminal GST; dsDNA, one strand shown
# T2 sequence: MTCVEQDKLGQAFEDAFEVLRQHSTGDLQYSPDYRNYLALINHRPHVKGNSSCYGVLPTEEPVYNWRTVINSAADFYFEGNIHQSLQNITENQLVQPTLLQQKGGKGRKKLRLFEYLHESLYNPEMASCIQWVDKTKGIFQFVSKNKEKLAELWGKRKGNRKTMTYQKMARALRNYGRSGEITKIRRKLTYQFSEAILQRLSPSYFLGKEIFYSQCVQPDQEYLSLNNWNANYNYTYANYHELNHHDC
# In short: as §1
# ELF4 = ELF4 (Homo sapiens, UniProt Q99607 1-663); conditions: protein: recombinant; tags: N-terminal GST; dsDNA, one strand shown
# Chain of ELF4 (Q99607 whole entry): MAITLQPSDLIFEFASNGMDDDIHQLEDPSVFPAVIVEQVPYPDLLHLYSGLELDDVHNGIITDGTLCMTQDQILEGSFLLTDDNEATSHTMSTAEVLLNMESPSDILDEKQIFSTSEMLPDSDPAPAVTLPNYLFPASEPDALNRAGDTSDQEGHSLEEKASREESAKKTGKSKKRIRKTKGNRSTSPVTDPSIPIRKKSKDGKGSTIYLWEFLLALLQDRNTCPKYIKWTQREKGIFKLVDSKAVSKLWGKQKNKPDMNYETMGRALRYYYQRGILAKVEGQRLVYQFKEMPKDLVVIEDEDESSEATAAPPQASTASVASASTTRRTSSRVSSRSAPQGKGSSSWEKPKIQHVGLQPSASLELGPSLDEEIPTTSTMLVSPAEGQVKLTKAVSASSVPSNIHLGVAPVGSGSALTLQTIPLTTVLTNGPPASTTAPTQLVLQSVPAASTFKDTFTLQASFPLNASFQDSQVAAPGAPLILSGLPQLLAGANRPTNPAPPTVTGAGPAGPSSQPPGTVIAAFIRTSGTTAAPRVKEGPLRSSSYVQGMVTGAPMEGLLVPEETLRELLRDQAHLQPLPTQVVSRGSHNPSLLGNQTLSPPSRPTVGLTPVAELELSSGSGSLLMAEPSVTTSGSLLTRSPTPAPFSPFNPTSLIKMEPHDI
# In short: as §1
# ELK4 = molecular target: T3, ELK4 (Homo sapiens, UniProt P28324-2 1-405); conditions: protein: recombinant; tags: N-terminal GST; dsDNA, one strand shown
# T3 sequence: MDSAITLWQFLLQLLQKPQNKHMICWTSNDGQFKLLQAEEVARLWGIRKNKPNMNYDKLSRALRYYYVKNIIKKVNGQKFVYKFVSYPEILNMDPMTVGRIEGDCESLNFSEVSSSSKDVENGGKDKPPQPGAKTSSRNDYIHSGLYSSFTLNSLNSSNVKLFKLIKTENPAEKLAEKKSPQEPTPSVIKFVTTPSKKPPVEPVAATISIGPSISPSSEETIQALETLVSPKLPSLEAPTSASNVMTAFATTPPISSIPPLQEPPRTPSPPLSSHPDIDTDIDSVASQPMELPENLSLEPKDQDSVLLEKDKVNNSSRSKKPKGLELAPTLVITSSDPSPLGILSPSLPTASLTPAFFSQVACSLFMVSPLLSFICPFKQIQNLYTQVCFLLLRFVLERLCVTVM
# In short: as §1
# ETV2 = molecular target: T4, ETV2 (Homo sapiens, UniProt O00321 1-342); conditions: protein: recombinant; tags: N-terminal GST; dsDNA, one strand shown
# T4 sequence: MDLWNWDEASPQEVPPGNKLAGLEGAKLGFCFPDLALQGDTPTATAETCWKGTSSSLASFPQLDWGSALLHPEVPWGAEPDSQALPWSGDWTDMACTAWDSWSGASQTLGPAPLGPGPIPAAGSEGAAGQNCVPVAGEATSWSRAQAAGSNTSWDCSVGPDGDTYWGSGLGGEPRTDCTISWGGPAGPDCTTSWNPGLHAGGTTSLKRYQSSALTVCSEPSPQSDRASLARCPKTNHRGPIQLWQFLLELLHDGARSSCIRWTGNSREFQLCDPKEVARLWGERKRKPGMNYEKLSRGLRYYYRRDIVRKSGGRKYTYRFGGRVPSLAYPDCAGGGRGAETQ
# In short: as §1
# ELF3 = molecular target: T5, ELF3 (Homo sapiens, UniProt P78545 1-371); conditions: protein: recombinant; tags: N-terminal GST; dsDNA, one strand shown
# T5 sequence: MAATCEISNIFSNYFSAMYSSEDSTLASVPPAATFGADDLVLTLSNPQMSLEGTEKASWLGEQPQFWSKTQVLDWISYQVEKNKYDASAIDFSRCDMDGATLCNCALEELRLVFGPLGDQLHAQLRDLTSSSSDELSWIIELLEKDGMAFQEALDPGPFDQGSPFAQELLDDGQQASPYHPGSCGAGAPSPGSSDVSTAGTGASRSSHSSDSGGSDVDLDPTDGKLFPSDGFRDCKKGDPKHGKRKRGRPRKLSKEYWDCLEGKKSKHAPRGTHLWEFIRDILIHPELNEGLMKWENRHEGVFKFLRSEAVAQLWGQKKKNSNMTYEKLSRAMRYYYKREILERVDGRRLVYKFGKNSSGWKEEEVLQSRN
# In short: as §1
# CRX = CRX (Homo sapiens, UniProt O43186 1-299); conditions: protein: recombinant; tags: N-terminal GST; dsDNA, one strand shown
# Chain of CRX (O43186 whole entry): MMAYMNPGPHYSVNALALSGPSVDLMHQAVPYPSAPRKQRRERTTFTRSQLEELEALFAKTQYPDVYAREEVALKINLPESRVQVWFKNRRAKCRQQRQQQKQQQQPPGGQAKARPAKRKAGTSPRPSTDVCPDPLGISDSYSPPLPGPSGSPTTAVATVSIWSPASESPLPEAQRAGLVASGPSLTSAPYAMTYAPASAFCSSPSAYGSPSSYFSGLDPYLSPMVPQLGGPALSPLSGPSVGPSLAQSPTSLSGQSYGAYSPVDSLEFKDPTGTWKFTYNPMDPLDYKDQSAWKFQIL
# In short: as §1
# ETV1 = ETV1 (Homo sapiens, UniProt P50549 1-477); conditions: protein: recombinant; tags: N-terminal GST; dsDNA, one strand shown
# Chain of ETV1 (P50549 whole entry): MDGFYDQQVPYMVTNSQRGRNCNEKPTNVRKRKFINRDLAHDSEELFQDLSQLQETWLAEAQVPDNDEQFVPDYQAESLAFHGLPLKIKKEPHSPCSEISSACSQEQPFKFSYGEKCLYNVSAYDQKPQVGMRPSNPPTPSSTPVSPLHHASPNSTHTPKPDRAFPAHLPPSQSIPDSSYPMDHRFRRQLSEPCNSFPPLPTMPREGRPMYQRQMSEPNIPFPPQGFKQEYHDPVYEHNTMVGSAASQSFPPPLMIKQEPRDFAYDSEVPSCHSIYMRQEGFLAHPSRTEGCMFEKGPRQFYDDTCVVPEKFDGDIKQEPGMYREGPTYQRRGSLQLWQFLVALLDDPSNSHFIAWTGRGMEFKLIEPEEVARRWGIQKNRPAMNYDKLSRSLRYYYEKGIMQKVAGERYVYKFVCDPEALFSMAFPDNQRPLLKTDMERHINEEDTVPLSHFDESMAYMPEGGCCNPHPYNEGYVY
# In short: as §1
# ERF = molecular target: T6, ERF (Homo sapiens, UniProt P50548 1-548); conditions: protein: recombinant; tags: N-terminal GST; dsDNA, one strand shown
# T6 sequence: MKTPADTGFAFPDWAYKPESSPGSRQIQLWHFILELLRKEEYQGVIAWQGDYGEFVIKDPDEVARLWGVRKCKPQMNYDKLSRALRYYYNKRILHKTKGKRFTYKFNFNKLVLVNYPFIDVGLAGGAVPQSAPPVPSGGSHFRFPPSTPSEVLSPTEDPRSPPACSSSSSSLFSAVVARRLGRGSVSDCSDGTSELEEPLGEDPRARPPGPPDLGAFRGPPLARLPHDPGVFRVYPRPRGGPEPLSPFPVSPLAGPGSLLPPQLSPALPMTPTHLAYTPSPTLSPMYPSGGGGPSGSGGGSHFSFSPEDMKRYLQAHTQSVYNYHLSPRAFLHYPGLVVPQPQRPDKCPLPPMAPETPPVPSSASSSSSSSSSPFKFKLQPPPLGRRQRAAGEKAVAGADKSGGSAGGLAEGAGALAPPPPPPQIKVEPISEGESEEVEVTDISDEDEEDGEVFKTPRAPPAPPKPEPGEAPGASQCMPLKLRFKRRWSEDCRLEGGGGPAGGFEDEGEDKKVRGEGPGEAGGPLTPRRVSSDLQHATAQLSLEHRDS
# In short: as §1
# ETV3L = molecular target: T7, ETV3L (Homo sapiens, UniProt Q6ZN32 1-361); conditions: protein: recombinant; tags: N-terminal GST; dsDNA, one strand shown
# T7 sequence: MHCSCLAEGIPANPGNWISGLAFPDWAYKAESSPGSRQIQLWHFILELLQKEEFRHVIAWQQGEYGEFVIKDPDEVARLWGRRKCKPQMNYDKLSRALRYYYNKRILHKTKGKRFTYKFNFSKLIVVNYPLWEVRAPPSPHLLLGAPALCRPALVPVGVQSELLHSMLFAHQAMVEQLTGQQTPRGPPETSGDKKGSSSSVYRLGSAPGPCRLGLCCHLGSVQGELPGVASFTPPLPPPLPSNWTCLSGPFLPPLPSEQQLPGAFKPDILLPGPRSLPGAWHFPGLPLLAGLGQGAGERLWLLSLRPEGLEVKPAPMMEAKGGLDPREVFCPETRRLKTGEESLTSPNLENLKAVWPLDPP
# In short: as §1
# ETS2 = molecular target: T8, ETS2 (Homo sapiens, UniProt P15036 1-469); conditions: protein: recombinant; tags: N-terminal GST; dsDNA, one strand shown
# T8 sequence: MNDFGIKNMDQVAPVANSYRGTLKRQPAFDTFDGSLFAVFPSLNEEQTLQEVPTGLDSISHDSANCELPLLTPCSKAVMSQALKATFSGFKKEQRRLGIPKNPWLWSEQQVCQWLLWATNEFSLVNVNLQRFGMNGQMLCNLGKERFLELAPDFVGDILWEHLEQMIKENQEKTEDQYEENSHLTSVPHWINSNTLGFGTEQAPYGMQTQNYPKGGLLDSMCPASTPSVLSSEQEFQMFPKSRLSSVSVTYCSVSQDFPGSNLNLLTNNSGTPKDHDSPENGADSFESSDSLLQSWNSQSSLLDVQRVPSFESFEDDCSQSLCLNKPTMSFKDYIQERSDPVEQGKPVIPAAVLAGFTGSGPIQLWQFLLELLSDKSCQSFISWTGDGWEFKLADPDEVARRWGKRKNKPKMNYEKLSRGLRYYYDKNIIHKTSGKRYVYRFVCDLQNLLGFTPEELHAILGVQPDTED
# In short: as §1
# SPDEF = molecular target: T9, SPDEF (Homo sapiens, UniProt O95238 1-335); conditions: protein: recombinant; tags: N-terminal GST; dsDNA, one strand shown
# T9 sequence: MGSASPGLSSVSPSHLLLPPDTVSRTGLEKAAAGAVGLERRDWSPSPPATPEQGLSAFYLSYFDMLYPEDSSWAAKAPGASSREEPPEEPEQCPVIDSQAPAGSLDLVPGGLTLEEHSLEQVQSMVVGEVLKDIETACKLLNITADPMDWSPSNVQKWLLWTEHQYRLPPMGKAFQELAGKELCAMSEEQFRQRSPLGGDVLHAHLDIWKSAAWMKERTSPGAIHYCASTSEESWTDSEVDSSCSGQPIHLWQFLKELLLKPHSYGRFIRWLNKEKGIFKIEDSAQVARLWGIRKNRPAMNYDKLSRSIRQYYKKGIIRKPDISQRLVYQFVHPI
# In short: as §1
# ETV7 = molecular target: T10, ETV7 (Homo sapiens, UniProt Q9Y603 1-341); conditions: protein: recombinant; tags: N-terminal GST; dsDNA, one strand shown
# T10 sequence: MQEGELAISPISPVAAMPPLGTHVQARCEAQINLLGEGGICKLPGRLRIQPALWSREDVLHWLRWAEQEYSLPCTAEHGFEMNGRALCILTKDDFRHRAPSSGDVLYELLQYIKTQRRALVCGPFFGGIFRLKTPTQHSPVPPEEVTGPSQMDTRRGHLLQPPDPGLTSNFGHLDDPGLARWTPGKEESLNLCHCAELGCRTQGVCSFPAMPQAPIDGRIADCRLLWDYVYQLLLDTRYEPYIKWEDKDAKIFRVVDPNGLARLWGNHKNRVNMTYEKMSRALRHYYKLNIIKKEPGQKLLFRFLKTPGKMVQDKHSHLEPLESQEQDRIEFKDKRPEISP
# In short: as §1
# ELF5 = molecular target: T11, ELF5 (Homo sapiens, UniProt Q9UKW6-2 1-255); conditions: protein: recombinant; tags: N-terminal GST; dsDNA, one strand shown
# T11 sequence: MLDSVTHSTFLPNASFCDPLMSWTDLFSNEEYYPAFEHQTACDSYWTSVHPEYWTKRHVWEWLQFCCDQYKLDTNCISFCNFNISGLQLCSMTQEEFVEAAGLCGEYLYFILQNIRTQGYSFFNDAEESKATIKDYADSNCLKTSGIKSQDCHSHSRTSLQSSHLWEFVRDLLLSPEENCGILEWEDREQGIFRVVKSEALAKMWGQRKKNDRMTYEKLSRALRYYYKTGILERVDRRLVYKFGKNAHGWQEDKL
# In short: as §1
# ETV3 = molecular target: T12, ETV3 (Homo sapiens, UniProt P41162-2 1-143); conditions: protein: recombinant; tags: N-terminal GST; dsDNA, one strand shown
# T12 sequence: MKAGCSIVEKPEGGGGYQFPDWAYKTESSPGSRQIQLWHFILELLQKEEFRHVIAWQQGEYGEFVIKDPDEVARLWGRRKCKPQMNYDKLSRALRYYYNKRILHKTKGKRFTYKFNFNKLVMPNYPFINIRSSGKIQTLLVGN
# In short: as §1
# ETV6 = ETV6 (Homo sapiens, UniProt P41212 1-452); conditions: protein: recombinant; tags: N-terminal GST; dsDNA, one strand shown
# Chain of ETV6 (P41212 whole entry): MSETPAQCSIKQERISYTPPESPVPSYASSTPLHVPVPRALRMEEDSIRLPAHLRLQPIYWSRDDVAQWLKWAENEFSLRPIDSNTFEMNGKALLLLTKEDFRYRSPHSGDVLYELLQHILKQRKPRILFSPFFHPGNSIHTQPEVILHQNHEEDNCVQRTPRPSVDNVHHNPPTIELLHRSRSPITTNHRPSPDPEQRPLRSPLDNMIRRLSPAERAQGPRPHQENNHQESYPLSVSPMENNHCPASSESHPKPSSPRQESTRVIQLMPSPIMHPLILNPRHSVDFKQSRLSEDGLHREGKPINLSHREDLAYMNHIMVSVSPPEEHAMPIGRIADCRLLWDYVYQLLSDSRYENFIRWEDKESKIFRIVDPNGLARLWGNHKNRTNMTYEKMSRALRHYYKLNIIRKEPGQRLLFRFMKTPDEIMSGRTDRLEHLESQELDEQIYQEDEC
# In short: as §1
sequence,measurement,setting,value
CCCGGA,binding signal,FEV,"2.77 fold enrichment (6-mer frequency, TF over GST control)"
same,binding signal,ETV5,"3.14 fold enrichment (6-mer frequency, TF over GST control)"
same,binding signal,HSF1,"1.14 fold enrichment (6-mer frequency, TF over GST control)"
same,binding signal,SPIC,"2.52 fold enrichment (6-mer frequency, TF over GST control)"
same,binding signal,ELF4,"2.6 fold enrichment (6-mer frequency, TF over GST control)"
same,binding signal,ELK4,"2.16 fold enrichment (6-mer frequency, TF over GST control)"
same,binding signal,ETV2,"2.55 fold enrichment (6-mer frequency, TF over GST control)"
same,binding signal,ELF3,"2.88 fold enrichment (6-mer frequency, TF over GST control)"
same,binding signal,CRX,"1.03 fold enrichment (6-mer frequency, TF over GST control)"
same,binding signal,ETV1,"2.98 fold enrichment (6-mer frequency, TF over GST control)"
same,binding signal,ERF,"2.32 fold enrichment (6-mer frequency, TF over GST control)"
same,binding signal,ETV3L,"2.8 fold enrichment (6-mer frequency, TF over GST control)"
same,binding signal,ETS2,"2.98 fold enrichment (6-mer frequency, TF over GST control)"
same,binding signal,SPDEF,"3.97 fold enrichment (6-mer frequency, TF over GST control)"
same,binding signal,ETV7,"2.48 fold enrichment (6-mer frequency, TF over GST control)"
same,binding signal,ELF5,"3.77 fold enrichment (6-mer frequency, TF over GST control)"
same,binding signal,ETV3,"3.23 fold enrichment (6-mer frequency, TF over GST control)"
same,binding signal,ETV6,"2.89 fold enrichment (6-mer frequency, TF over GST control)"
